Here are results for 19 molecules from the supplement of paper PMC11732987, “Enantioselective OTUD7B fragment discovery through chemoproteomics screening and high-throughput optimisation” (Communications Chemistry, 2025).

Values without a mark were called inactive.

The target in this assay is T1, USP38 (UniProt Q8NB14).
T1 sequence (whole entry): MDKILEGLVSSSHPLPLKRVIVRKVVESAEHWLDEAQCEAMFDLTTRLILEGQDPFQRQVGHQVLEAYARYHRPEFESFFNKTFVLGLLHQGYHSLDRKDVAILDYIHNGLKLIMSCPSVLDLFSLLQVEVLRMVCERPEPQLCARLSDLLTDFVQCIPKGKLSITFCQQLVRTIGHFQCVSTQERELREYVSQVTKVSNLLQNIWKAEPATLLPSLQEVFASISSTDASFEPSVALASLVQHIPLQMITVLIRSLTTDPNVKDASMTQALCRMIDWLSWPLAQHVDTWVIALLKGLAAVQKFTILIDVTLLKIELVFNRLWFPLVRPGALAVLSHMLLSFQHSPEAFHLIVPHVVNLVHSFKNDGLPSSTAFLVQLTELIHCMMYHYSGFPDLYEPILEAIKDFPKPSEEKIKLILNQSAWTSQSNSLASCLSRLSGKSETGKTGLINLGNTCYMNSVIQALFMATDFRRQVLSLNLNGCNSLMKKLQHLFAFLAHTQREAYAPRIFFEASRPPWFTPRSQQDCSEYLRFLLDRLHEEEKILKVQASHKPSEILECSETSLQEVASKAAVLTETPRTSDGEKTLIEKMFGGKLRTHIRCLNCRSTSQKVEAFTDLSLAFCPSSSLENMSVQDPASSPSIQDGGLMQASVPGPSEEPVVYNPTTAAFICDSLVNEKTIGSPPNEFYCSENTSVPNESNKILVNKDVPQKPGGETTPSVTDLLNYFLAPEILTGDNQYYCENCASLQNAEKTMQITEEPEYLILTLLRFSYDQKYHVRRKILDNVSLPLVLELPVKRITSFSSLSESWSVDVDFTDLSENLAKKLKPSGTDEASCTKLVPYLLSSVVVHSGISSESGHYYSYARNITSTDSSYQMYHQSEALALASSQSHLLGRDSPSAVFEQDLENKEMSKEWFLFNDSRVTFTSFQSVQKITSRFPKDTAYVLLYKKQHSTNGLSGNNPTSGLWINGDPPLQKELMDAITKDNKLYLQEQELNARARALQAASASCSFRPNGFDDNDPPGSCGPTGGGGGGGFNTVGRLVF
As to the kind of experiment: log2 ratio of Biotin-Ahx-Ub-VS probe labelling (fragment/DMSO); higher = less target engagement (more negative = stronger competition), active = hit call of the paper (q ≤ 0.05, log2 ratio ≤ -1). To be noted: compound concentration: 200 uM; treatment time: 3 h. As to the method:
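Competitive ABPP in HEK293T cell lysate. Lysates were treated with each chloroacetamide fragment at 200 µM for 3 h, then with Biotin-Ahx-Ub-VS (0.5 µM, 1 h), NeutrAvidin-enriched and analysed by diaPASEF LC-MS/MS. Protein LFQ was median-normalised; average log2 ratio is fragment/DMSO from an unpaired t-test (n=3 treated, n=44 DMSO). Hits: q ≤ 0.05, log2 ratio ≤ -1, unique peptides ≥ 2.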
For `CC1CCCCN1C(=O)CCl` (centres undefined), the “log2 ratio of Biotin-Ahx-Ub-VS probe labelling” value (from here on “log2 ratio”) is -0.196. For the molecule `Cc1cc(NC(=O)CCl)no1`, the “log2 ratio” value is -0.139.

As to `O=C(CCl)NCC1CCCO1` (centres undefined), the “log2 ratio” value was -0.00745. On to `Cc1cccc(NC(=O)CCl)c1`, for which the “log2 ratio” value is -0.146. For `Cc1ncsc1CNC(=O)CCl.Cl` the value was 0.147. For `O=C(CCl)NCC1CCC1`, the “log2 ratio” value was 0.000742. For `CC1CN(C(=O)CCl)CC(C)O1` (centres undefined), the “log2 ratio” value was -0.205. For `O=C(CCl)N1CCCC1=O`, the “log2 ratio” value is -0.1.

Turning to `CC(C)CN(C(=O)CCl)C1CC1`, the “log2 ratio” value was 0.00725. For `O=C(CCl)N1CCCCCCC1` the value was -0.0744; for `N#CC1(NC(=O)CCl)CCCC1`, -0.0299; for `Cc1nnc(NC(=O)CCl)s1`, -0.33. Consider `CC1CCCCC1NC(=O)CCl` (centres undefined), for which the “log2 ratio” value is -0.0227. As for `O=C(CCl)NC(C1CC1)C1CC1`, the “log2 ratio” value is -0.124. In the case of `CC(NC(=O)CCl)c1cccs1` (centres undefined), the “log2 ratio” value is -0.0174.

On to `Cc1nc(NC(=O)CCl)sc1C`, for which the “log2 ratio” value is -0.00435. For `O=C(CCl)Nc1cccc(Cl)c1`, the “log2 ratio” value is -0.568. On to `CN(C(=O)CCl)C1CCCCC1`, for which the “log2 ratio” value was 0.0172. Regarding `O=C(CCl)NCc1ccco1`, the “log2 ratio” value is -0.144.
